Screening data: PubChem, National Center for Advancing Translational Sciences (NCATS)
Tb PYK inh = blocks Trypanosoma brucei pyruvate kinase. Q57TT1. TbPYK enzyme, Kinase-Glo Plus ATP luminescence, 45 min. Potency, µM (titrated, usually from 76.8 µM), for inactives: top-dose activity, negative = inhibition, actives largely listed as inhibitors. hit rate 0.12% among 410,000. AID 624173; further: on the % scale 0 is the no-effect control and ±100 the full control effect; nearly all actives have a fitted effect of over 50% in size
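TbPYK + substrate in 50 mM TEA pH 7.2, 100 mM KCl, 10 mM MgCl2, 0.05% BSA, 0.01% Tween-20; cpd pinned; ADP 130 uM final; 45 min RT; Kinase-Glo Plus 10 min; luminescence endpoint.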
RE007 growth inh = less growth of the S. pombe RE007 Vpr strain. S. pombe RE007 Vpr strain, BacTiter-Glo ATP luminescence, 24 h. Potency, µM (top dose mostly 92.2 µM), without a hit: at the top dose activity change, negative = less growth, most hits filed as inhibitors. hit rate 0.21% among 360,000. AID 651644; active means well fitted falling curve with a large enough effect; inconclusive means small, poorly fitted or top-dose-only effect; inactive means no such curve, though single readings can be large or run the other way; further: on the % scale 0 is the no-effect control and ±100 the full control effect; nearly all actives have a fitted effect of over 50% in size
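Fission yeast RE007 carrying one integrated HIV-1 vpr copy, seeded at OD 0.01 in PMG+AL medium with 23 nL pinned compound. Grown 24 h at 30 degrees; viability read by BacTiter-Glo luminescence after 5 min.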
AmpC inh no detg = AmpC beta-lactamase inhibition without detergent; Potency, µM (titrated, usually from 57.1 µM), without a hit: at the top dose activity change, negative = inhibition, most hits filed as inhibitors; hit rate 0.52% among 330,000; AmpC nitrocefin hydrolysis, absorbance 480 nm, 0.0001% Triton;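 further: plate controls were no compound for no effect and no enzyme for full effect; nearly all actives have a fitted effect of over 20% in size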
Target sequence (P00811 whole entry, looked up): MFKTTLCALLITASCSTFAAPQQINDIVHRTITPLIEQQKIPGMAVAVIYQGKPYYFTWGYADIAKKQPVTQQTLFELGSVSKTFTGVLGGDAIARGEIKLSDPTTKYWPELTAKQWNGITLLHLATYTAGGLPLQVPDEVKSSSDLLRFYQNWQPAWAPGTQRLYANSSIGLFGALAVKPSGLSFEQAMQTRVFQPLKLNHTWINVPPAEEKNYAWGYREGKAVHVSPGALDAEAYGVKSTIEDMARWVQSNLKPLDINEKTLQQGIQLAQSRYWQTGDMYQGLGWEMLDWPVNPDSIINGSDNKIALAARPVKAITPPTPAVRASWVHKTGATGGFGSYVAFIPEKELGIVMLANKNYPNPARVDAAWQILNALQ
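20 mM phosphate pH 7.0 + 0.01% (detergent screen) or 0.0001% Triton X-100; 5.3 nM AmpC reagent; cpd preinc 15 min RT; nitrocefin (800 uM stock) to start; A480 q20 s × 4 min; Activity was normalised to no-enzyme and no-compound control wells.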
Sm TGR inh = inhibitors of Schistosoma mansoni thioredoxin glutathione reductase | Q962Y6 | purified TGR, DTNB reduction, TNB absorbance 405 nm | Potency, µM (top dose mostly 114 µM), without a hit: top-dose activity change, negative = inhibition, most hits filed as inhibitors | hit rate 3% among 360,000; further: on the % scale 0 is the no-effect control and ±100 the full control effect; nearly all actives have a fitted effect of over 60% in size
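First, TGR (20 nM dispensed) and NADPH were mixed with compound. Second, a 15 min room-temperature incubation followed. Third, further NADPH and then DTNB were added to start the reaction. Finally, TNB absorbance was monitored kinetically.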
AmpC inh detg = AmpC beta-lactamase inhibition with detergent present; AmpC hydrolysis of nitrocefin, absorbance 480 nm, 0.01% Triton; P00811; Potency, µM (highest dose often 114 µM), inactives show at the top dose activity change, negative = inhibition, usual class: inhibitors; hit rate 0.041% among 370,000;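 further: 0% = no-compound wells and -100% = no-enzyme wells; nearly all actives have a fitted effect of over 25% in size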
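20 mM phosphate pH 7.0 + 0.01% (detergent screen) or 0.0001% Triton X-100; 5.3 nM AmpC reagent; cpd preinc 15 min RT; nitrocefin (800 uM stock) to start; A480 q20 s × 4 min; Activity was normalised to no-enzyme and no-compound control wells.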
SARS PLP yeast = inhibitors of SARS-CoV papain-like protease in yeast | hit rate 0.19% among 330,000 | S. cerevisiae expressing SARS-CoV PLpro, growth rescue | Potency, µM (highest dose often 32.9 µM), for the others: top-dose activity, positive = growth rescue, most hits filed as activators; calls by dose curve; further: 0% is about no effect; nearly all actives have a fitted effect of over 55% in size
Active calls of the source: *; ? = inconclusive; . = not tested or not shown; ! = not active in a repeat; [ ] = dose if it differs, or a comment. Sampled rows, rich in hits. Any-hit rate of the full collection: about 3.3%. Unless noted, the call rests on the fitted dose curve; in most records, active means well fitted curve in the direction sought with a large enough effect; inconclusive means small, poorly fitted or top-dose-only effect, or another doubt; inactive means no such curve, though single readings can be large; an effect the other way counts as inactive or inconclusive. Potency means the concentration at half of the fitted maximal effect.

SMILES	Tb PYK inh	RE007 growth inh	AmpC inh no detg	Sm TGR inh	AmpC inh detg	SARS PLP yeast
Cc1ccc(NC(=O)CN2C(=O)CSc3ccc(S(=O)(=O)N(C)C)cc32)cc1C	-4%	.	.	3%	-5%	.
Cc1ccc(-n2ncc(C(=O)NCCN3CCCC3)c2C2CCN(C(=O)OC(C)(C)C)CC2)cc1C	2%[15.4 µM]	.	.	-25%	10%	.
CCN(C(=O)C1CCN(S(=O)(=O)c2ccc3c(c2)CCCN3C(C)=O)CC1)c1cccc(C)c1	1%	.	.	9%	6%	.
Cc1cc(C)nc(NC(=NCc2ccc3c(c2)OCO3)NC(=O)Nc2ccccc2)n1	0%	-12%	.	1.4µM*	-5%	.
COc1ccc(/C=C2\CCCc3c2nc2ccccc2c3C(=O)O)cc1OC	.	.	-31%	20µM*	4%	1%
Fc1ccc(-c2csc(-c3nc(-c4ccc(Br)s4)cs3)n2)cc1	2%	.	.	3%	23%	.
Cc1ccc(C(=O)Oc2ccc(C(=O)COC(=O)C3CC(=O)N(Cc4ccco4)C3)cc2)cc1 (stereo not given)	-4%	14%	54%	?	?	12%
Clc1cccc(Cc2c(-c3ccco3)nc3ccc(Cl)cn23)c1	20µM*	?	.	.	.	.
CCN1CCN(C(=O)/C=C/c2ccc(C)o2)CC1	0%	-29%	7%	?	?	-12%
CCCCc1c(C)nc2cc(-c3ccco3)[nH]n2c1=O	-3%	9%	-42%	-29%	?	0%
COc1cccc(NC(=O)CSC2=Nc3ccccc3C3=NC(CC(=O)NCc4ccc5c(c4)OCO5)C(=O)N23)c1 (stereo not given)	0%	.	.	1%	5%	.
COc1ccc(OC)c(S(=O)(=O)NCC(c2ccco2)N2CCc3ccccc3C2)c1 (stereo not given)	5%	-14%	-14%	0%	-14%	-8%
COC1=C(OC)C(=O)C(Sc2ccc3ccccc3c2)=CC1=O	1.8µM*	7.1µM*	.	.	.	.
CNC(=O)CSc1nnc(-c2ccco2)n1-c1ccccc1OC	-5%	-12%	-3%	79µM*	-9%	9%
Cc1ccc(C(=O)Oc2oc(-c3ccco3)nc2C=Nc2ccccc2)cc1	.	.	-17%	2.5µM*	4%	10%
Cc1cc(C)cc(OCCOc2cccc(C=C3C(=O)NC(=O)NC3=O)c2)c1	-10%	-7%	-28%	32µM*	0%	8%
Cc1ccc2c(c1)nc(SCC(O)c1ccc(Br)cc1)n2C (stereo not given)	-4%	.	.	-3%	7%	.
S=c1[nH]c2ccccc2[nH]1	-1%	-1%	-5%	.	?	0%
COc1cc2cc(CCCOC(=O)c3ccc(F)cc3)oc(=O)c2cc1OC	1%	-2%	40%	?	-1%	4%
CCN(C(=S)Nc1cccnc1)c1ccccc1	1%	-2%	-19%	25µM*	2%	-1%
CC1(C)CC(=O)C(Sc2ccccc2)=C(O)C1	0%	6%	-32%	10µM*	-13%	-1%
OCC[C@H]1C[C@H](O)[C@@H](O)[C@@]2(OCc3ccccc32)O1	-1%	7%	-18%	45µM*	-8%	0%
O=C1c2ccccc2CC1Sc1nnc(-c2ccncc2)o1 (stereo not given)	-13%	-28%	-17%	16µM*	5%	-12%
Cc1csc2nc(COC(=O)c3ccc(NC(=O)C(C)Oc4ccccc4)cc3)cc(=O)n12 (stereo not given)	-3%	.	.	23%	1%	.
O=C(/C=C/c1cccs1)Nc1nc(-c2ccccc2)cs1	-1%	6%	-27%	-1%	-6%	-1%
SMILES	Tb PYK inh	RE007 growth inh	AmpC inh no detg	Sm TGR inh	AmpC inh detg	SARS PLP yeast
CCCCCCCCCCCCCCCCCCOP(=O)([O-])OC1CC[N+](C)(C)CC1	4%[33.2 µM]	.	.	.	.	.
Cc1ccc(-n2c(SCC(=O)NCc3ccco3)nnc2-c2cccnc2)cc1	4%	-7%	-1%	45µM*	-8%	-6%
CSc1cccc(NC(=O)Cn2nnc(C(=O)NCCc3ccccc3)c2N)c1	6%	.	.	2%	1%	.
Cc1c(-c2ccccc2)c(=O)oc2c(CN3CCN(C)CC3)c(O)ccc12	10%	.	.	30%	5%	.
O=S1(=O)NC2c3ccccc3CC2O1 (stereo not given)	-10%	2%	-27%	25µM*	?	-11%
CCN(CC)C(=O)CC(c1ccc(F)cc1)c1ccco1 (stereo not given)	-7%	2%	56%	28µM*	0%	-1%
CCCCCCN(C(=O)CCCCCN1C(=O)NC(c2ccc(-c3ccccc3)cc2)C(C(=O)OCc2ccccc2)=C1C)C(C(=O)NCCCC)C1CCCCC1 (stereo not given)	.	.	-12%	2%	0%	0%
CCOC(=O)c1cnc2c(OC)cccc2c1Nc1cccc(O)c1	4%	.	.	-12%	13%	.
Cc1ccc(N2C(=O)CS(=O)C(c3ccccc3)C2=O)cc1C (stereo not given)	?	-1%	-26%	1.1µM*	-1%	0%
CCOP(=O)(OCC)C(NC(=O)c1cc([N+](=O)[O-])cc([N+](=O)[O-])c1)C(F)(F)F (stereo not given)	-5%	2%	-6%	13µM*	1%	-1%
C#CCn1c(/C=C/c2ccc(Cl)cc2)nc2ccccc21	-4%	.	.	-2%	28%	.
Cc1cc(C(=O)N2CC=C(c3ccccc3)CC2)c2ccccc2n1	4%	14%	34%	0%	0%	2%
CCOC(=O)COc1ccccc1/C=C\[N+](=O)[O-]	?	32µM*	-9%	11µM*	?	-108%
C=CCN1C(=O)NC(=O)/C(=C/c2cnc(SC)nc2)C1=O	?	1%	-10%	?	?	0%
O=S(=O)(c1ccc2ccccc2c1)n1nc(-c2ccco2)nc1NCc1ccc(F)cc1	0%	.	.	?	3%	.
O=C(C1CCN(C2CC(=O)N(Cc3ccccc3)C2=O)CC1)N1CCCCCC1 (stereo not given)	7%	?	118%	22µM*	-3%	-34%
CCc1ccc(-n2nc(CO)c(C(=O)NCCOC)n2)cc1	5%	.	.	4%	9%	.
